# Reference: PubChem BioAssay (EPA / NIEHS)
# Values joined by “and” are separate entries in the source; they are usually repeats but may differ in a detail not shown here. Equal entries are not always repeated. Records with an inconclusive call do not appear. Active and inactive are the calls of the source. The calls were made as follows, unless noted: active = hit-call score of the fitted dose curve at least 0.9, where 1 is the maximum; inactive = score below 0.9.
# Experiments:
# [1] = molecular target: Myc proto-oncogene protein (Homo sapiens) (UniProt P01106); assay: ATG_Myc_CIS: Attagene CIS-FACTORIAL HepG2 Assay for human Myelocytomatosis (Myc) Proto-Oncogene Transcription Factor (AID 2282990); conditions: HepG2, Attagene cis-reporter transcription factor activity; actives raise or lower the signal
# How it was run: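 HepG2 cells transiently transfected with multiple cis-promoter-driven reporter transcription units, so endogenous TF activity is read. After 24 h compound exposure, reporter mRNA was quantified by RT-PCR, 6-FAM labelling, HpaI digestion and capillary electrophoresis; bidirectional fit versus DMSO.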
# [2] = ATG_NRF2_ARE_CIS: Attagene CIS-FACTORIAL HepG2 Assay for human Nuclear Factor Erythroid 2 Related Factor 2 (NFR2) response to Antioxidant Response Elements (ARE) (AID 2282992); conditions: HepG2 Attagene ARE/NRF2 reporter, transcription factor activity; actives raise or lower the signal;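 as to AC50: reporter mRNA level measured by RT-PCR and capillary electrophoresis fluorescence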
# How it was run: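 Multiplexed reporter mRNA profiling in HepG2 after a 24 h chemical exposure. Curves fitted in both directions relative to DMSO negative control.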
# [3] = ATG_Oct_MLP_CIS: Attagene CIS-FACTORIAL HepG2 Assay for human Octamer-Binding Transcription Factor (Oct) (AID 2282993); conditions: HepG2 Attagene cis-factorial Oct reporter, mRNA; actives raise or lower the signal
# How it was run: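 Readout is reporter transcript level from RT-PCR with fluorescent primer extension and capillary electrophoresis, fitted in both directions against DMSO. Transfected HepG2 reporter units report endogenous factor activity after 24 h dosing.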
# [4] = molecular target: human Peroxisome Proliferator-activated Receptor alpha (PPARa), PPARA (gene 5465) (UniProt Q07869); assay: ATG_PPARa_TRANS: Attagene TRANS-FACTORIAL HepG2 Assay for human Peroxisome Proliferator-activated Receptor alpha (PPARa) (AID 2283001; active = hit-call score of the fitted dose curve at least 0.9, where 1 is the maximum;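 as to AC50: potency for gain of reporter signal over DMSO so agonist or activator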)
# How it was run: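 HepG2 cells transiently transfected with multiplexed GAL4-UAS reporter units and chimeric NR-Gal4 constructs were dosed for 24 h. Reporter mRNA was measured by RT-PCR with fluorescent labelling and capillary electrophoresis; gain of signal fitted against DMSO.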
# [5] = molecular target: human Peroxisome Proliferator-activated Receptor delta (PPARd), PPARD (gene 5467) (UniProt Q03181); assay: ATG_PPARd_TRANS: Attagene TRANS-FACTORIAL HepG2 Assay for human Peroxisome Proliferator-activated Receptor delta (PPARd) (AID 2283002; active = hit-call score of the fitted dose curve at least 0.9, where 1 is the maximum)
# How it was run: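 HepG2 cells transiently transfected with multiplexed GAL4-UAS reporter units and exogenous chimeric NR-Gal4 proteins; 24 h compound exposure. Reporter mRNA measured by RT-PCR, 6-FAM labelling, HpaI digestion and capillary electrophoresis; gain of signal versus DMSO.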
# [6] = molecular target: human Retinoic Acid Receptor gamma (RARg), RARG (gene 5916) (UniProt P13631); assay: ATG_RARg_TRANS: Attagene TRANS-FACTORIAL HepG2 Assay for human Retinoic Acid Receptor gamma (RARg) (AID 2283009; active = hit-call score of the fitted dose curve at least 0.9, where 1 is the maximum)
# How it was run: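 HepG2, RARg-GAL4 TRANS system, 24 h exposure; reporter mRNA by RT-PCR + CE fluorescence; increase over DMSO.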
# [7] = molecular target: human RAR-related Orphan Receptor gamma (RORg), RORC (gene 6097) (UniProt P51449); assay: ATG_RORg_TRANS: Attagene TRANS-FACTORIAL HepG2 Assay for human RAR-related Orphan Receptor gamma (RORg) (AID 2283011; active = hit-call score of the fitted dose curve at least 0.9, where 1 is the maximum)
# How it was run: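 Transient MRTU transfection of HepG2 (TRANS format, exogenous NR-Gal4 chimera). 24 h dosing. Total RNA → oligo(dT) RT → PCR → 6-FAM labelling → HpaI cut → CE. Gain vs DMSO.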
# [8] = BSK_3C_TissueFactor: BioMAP Diversity Plus: 3C Assay for Tissue Factor Biomarker Activity (AID 2282997); conditions: BioMAP 3C HUVEC, tissue factor biomarker readout; actives raise or lower the signal
# How it was run: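 Human vascular primary cells (umbilical vein endothelium) received test chemical; Tissue Factor was determined by ELISA at 24 h, and both gain and loss of signal versus DMSO were fitted.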
# [9] = BSK_3C_uPAR: BioMAP Diversity Plus: 3C Assay for Urokinase-type plasminogen activator receptor (uPAR) Biomarker Activity (AID 2282998); conditions: BioMAP 3C HUVEC, uPAR biomarker ELISA; actives raise or lower the signal
# How it was run: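 Cell-surface uPAR on HUVEC (3C system) read by ELISA at 24 h post-treatment, with DMSO as baseline and fitting in both directions. Parallel cultures stained with SRB to flag overt cytotoxicity.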
# [10] = BSK_4H_Eotaxin3: BioMAP Diversity Plus: 4H Assay for Eotaxin 3 Biomarker Activity (AID 2283000); conditions: primary human endothelial cells (HUVEC); actives raise or lower the signal;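 also: CCL26 protein level quantified by ELISA in parallel with SRB cytotoxicity check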
# How it was run: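 Readout is Eotaxin-3 (CCL26) level by ELISA in primary human umbilical vein endothelial cells harvested 24 h after chemical exposure; activity fitted in both directions against DMSO control.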
# [11] = read-out: Intercellular Adhesion Molecule 1 (ICAM1), ICAM1 (gene 3383); assay: BSK_3C_ICAM1: BioMAP Diversity Plus: 3C Assay for Intercellular Adhesion Molecule 1 (ICAM1) Biomarker Activity (AID 2283003); conditions: primary human endothelial cells (HUVEC); actives raise or lower the signal
# How it was run: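 Human vascular endothelial primary cells, 3C conditions, 24 h treatment. ICAM-1 by ELISA.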
# [12] = BSK_3C_Proliferation: Cell Proliferation Assessment in the BioMAP Diversity Plus: 3C Assay (AID 2283006); conditions: primary human endothelial cells (HUVEC);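 as to AC50: potency may reflect either rise or fall in cell number versus DMSO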
# How it was run: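 Proliferation of human vascular endothelial primary cells after 48 h dosing, quantified as SRB-stained protein at 560 nm relative to DMSO.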
# [13] = molecular target: Nuclear receptor subfamily 1 group I member 2 (Homo sapiens) (UniProt O75469); assay: ATG_PXR_TRANS: Attagene TRANS-FACTORIAL HepG2 Assay for human Pregnane X Receptor (PXR) (AID 2283008; active = hit-call score of the fitted dose curve at least 0.9, where 1 is the maximum)
# How it was run: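 Measures mRNA induction of a GAL4-UAS-driven reporter in human HepG2 cells transiently expressing PXR fused to Gal4, following 24 h treatment. DMSO served as negative control and baseline.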
# [14] = molecular target: Retinoic acid receptor alpha (Homo sapiens) (UniProt P10276); assay: ATG_RARa_TRANS: Attagene TRANS-FACTORIAL HepG2 Assay for human Retinoic Acid Receptor alpha (RARa) (AID 2283005; active = hit-call score of the fitted dose curve at least 0.9, where 1 is the maximum)
# How it was run: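 HepG2 cells transiently transfected with multiple reporter units expressing chimeric RARα-GAL4 fusion, with GAL4-UAS-driven reporters. After 24 h compound exposure, reporter mRNA induction quantified by RT-PCR and capillary electrophoresis with fluorescent labeling; gain-of-signal fitted relative to DMSO control.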
# [15] = molecular target: Peroxisome proliferator-activated receptor gamma (Homo sapiens) (UniProt P37231); assay: ATG_PPARg_TRANS: Attagene TRANS-FACTORIAL HepG2 Assay for human Peroxisome Proliferator-activated Receptor-gamma (PPARg) (AID 2283007; active = hit-call score of the fitted dose curve at least 0.9, where 1 is the maximum)
# How it was run: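 HepG2 cells are transiently transfected with GAL4-UAS reporter units driven by chimeric NR-Gal4 fusions and dosed for 24 h. Reporter mRNA is quantified by RT-PCR, 6-FAM labelling, HpaI digestion and capillary electrophoresis. Induction is scored against DMSO.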
# [16] = BSK_3C_VCAM1: BioMAP Diversity Plus: 3C Assay for Vascular cell adhesion molecule 1 (VCAM1) Biomarker Activity (AID 2282999); conditions: BioMAP 3C HUVEC, VCAM1 ELISA, cytokine-stimulated; actives raise or lower the signal
# How it was run: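 Human umbilical vein endothelial cells were dosed with compound for 24 h, after which cell-surface VCAM-1 was quantified by ELISA. Bidirectional curve fitting used DMSO as negative control and activity baseline.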
# [17] = molecular target: human RAR-related Orphan Receptor beta (RORb), RORB (gene 6096) (UniProt Q92753); assay: ATG_RORb_TRANS: Attagene TRANS-FACTORIAL HepG2 Assay for human RAR-related Orphan Receptor beta (RORb) (AID 2283010; active = hit-call score of the fitted dose curve at least 0.9, where 1 is the maximum)
# How it was run: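 In this TRANS-format test, human HepG2 cells express chimeric NR-Gal4 fusion proteins driving GAL4-UAS reporters. After 24 h dosing, reporter transcripts are measured by fluorescent RT-PCR/capillary electrophoresis, with DMSO as negative control.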
# [18] = molecular target: Cellular tumor antigen p53 (Homo sapiens) (UniProt P04637); assay: ATG_p53_CIS: Attagene CIS-FACTORIAL HepG2 Assay for human p53 Transcription Factor (AID 2282994); conditions: HepG2 p53 cis-element reporter, Attagene mRNA; actives raise or lower the signal
# How it was run: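 Multiplexed reporter mRNA assay in human HepG2 liver cells; cis-regulated units report endogenous factor activity. Values come from bidirectional curve fitting against DMSO negative control after 24 h treatment.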
# [19] = molecular target: human Retinoic Acid Receptor beta (RARb), RARB (gene 5915) (UniProt P10826); assay: ATG_RARb_TRANS: Attagene TRANS-FACTORIAL HepG2 Assay for human Retinoic Acid Receptor beta (AID 2283004; active = hit-call score of the fitted dose curve at least 0.9, where 1 is the maximum)
# How it was run: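 Readout is reporter mRNA induction: RNA reverse-transcribed, PCR-amplified, FAM-labelled, HpaI-cut and resolved by capillary electrophoresis. Transiently transfected HepG2 cells carrying exogenous NR–Gal4 chimeras were dosed for 24 h; activity fitted upward relative to DMSO.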
# Chain of Cellular tumor antigen p53 (Homo sapiens) (P04637 whole entry, looked up): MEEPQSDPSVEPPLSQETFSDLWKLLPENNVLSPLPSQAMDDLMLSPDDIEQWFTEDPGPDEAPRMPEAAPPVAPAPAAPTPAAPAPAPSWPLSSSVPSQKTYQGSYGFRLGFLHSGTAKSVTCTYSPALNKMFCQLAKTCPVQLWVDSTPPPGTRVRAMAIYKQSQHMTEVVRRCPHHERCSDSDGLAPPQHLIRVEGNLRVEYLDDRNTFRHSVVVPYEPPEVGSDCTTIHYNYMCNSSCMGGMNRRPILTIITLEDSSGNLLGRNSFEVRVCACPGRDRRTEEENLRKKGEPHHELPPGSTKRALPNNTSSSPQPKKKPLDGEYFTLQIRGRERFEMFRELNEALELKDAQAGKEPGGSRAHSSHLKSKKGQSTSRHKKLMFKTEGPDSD
# Chain of human Peroxisome Proliferator-activated Receptor delta (PPARd), PPARD (gene 5467) (Q03181 whole entry, looked up, the tested form may be a part): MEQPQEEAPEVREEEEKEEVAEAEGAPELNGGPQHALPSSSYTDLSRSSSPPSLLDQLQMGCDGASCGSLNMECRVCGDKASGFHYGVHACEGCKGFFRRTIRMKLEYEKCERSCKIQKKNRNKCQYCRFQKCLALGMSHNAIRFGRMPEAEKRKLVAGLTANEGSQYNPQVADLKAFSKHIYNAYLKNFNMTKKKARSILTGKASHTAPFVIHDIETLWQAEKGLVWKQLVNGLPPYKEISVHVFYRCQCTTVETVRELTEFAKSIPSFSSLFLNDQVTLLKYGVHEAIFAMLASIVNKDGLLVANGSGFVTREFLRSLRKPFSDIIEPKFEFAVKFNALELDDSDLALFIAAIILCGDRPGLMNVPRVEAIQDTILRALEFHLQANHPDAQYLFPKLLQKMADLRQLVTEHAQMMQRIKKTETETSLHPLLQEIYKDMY
# Chain of Peroxisome proliferator-activated receptor gamma (Homo sapiens) (P37231 whole entry, looked up, the tested form may be a part): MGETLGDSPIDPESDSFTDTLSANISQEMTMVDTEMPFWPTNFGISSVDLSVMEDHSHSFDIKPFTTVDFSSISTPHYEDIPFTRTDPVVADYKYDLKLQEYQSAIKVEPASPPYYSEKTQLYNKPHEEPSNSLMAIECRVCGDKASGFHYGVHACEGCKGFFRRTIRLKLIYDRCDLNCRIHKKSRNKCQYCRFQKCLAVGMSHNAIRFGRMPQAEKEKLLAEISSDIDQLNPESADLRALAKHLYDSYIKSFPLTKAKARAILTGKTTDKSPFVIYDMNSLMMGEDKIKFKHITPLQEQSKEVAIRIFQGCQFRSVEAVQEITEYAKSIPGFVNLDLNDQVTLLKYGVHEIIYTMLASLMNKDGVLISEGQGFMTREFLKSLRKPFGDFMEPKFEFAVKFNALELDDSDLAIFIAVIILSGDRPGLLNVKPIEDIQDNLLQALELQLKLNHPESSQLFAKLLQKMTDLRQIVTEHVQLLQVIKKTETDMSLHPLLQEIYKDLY
# Chain of human RAR-related Orphan Receptor gamma (RORg), RORC (gene 6097) (P51449 whole entry, looked up, the tested form may be a part): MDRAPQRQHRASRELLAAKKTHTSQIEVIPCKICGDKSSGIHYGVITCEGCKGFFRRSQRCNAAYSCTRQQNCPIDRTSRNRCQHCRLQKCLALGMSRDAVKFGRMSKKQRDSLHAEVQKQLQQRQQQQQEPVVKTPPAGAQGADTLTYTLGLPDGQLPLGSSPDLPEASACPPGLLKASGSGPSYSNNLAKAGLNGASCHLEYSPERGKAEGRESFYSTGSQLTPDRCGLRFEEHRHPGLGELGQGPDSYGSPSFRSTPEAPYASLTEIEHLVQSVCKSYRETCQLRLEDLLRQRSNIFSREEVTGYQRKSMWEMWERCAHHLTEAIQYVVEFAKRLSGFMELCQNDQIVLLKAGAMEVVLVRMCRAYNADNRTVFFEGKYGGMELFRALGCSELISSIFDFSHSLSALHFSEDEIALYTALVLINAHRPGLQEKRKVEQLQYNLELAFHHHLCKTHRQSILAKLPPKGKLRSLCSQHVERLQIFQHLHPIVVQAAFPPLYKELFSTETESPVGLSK
# Chain of human Retinoic Acid Receptor gamma (RARg), RARG (gene 5916) (P13631 whole entry, looked up, the tested form may be a part): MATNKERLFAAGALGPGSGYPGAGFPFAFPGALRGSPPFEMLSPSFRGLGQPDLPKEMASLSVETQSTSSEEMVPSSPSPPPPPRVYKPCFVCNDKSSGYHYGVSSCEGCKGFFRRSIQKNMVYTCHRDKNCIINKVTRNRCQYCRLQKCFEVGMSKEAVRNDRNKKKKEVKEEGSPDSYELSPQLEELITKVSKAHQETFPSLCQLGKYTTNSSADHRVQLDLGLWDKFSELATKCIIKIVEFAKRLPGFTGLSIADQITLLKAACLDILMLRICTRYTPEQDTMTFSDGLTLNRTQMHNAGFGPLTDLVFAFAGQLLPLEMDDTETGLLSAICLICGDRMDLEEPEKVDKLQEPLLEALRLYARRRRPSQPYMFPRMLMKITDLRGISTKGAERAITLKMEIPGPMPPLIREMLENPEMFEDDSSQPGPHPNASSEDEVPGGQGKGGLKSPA
# Chain of human Retinoic Acid Receptor beta (RARb), RARB (gene 5915) (P10826 whole entry, looked up, the tested form may be a part): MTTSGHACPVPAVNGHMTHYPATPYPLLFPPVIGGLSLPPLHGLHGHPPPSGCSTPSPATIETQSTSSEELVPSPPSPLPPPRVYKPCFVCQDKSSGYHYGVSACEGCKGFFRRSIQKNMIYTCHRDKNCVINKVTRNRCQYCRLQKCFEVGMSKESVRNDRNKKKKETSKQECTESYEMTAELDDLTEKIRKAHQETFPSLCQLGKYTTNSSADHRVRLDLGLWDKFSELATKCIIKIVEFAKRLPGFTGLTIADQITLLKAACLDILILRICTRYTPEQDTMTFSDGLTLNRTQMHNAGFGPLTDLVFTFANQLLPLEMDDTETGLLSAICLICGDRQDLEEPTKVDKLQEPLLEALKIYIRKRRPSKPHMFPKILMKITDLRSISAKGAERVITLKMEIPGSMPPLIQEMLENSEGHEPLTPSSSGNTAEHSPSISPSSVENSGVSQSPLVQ
# Chain of Nuclear receptor subfamily 1 group I member 2 (Homo sapiens) (O75469 whole entry, looked up, the tested form may be a part): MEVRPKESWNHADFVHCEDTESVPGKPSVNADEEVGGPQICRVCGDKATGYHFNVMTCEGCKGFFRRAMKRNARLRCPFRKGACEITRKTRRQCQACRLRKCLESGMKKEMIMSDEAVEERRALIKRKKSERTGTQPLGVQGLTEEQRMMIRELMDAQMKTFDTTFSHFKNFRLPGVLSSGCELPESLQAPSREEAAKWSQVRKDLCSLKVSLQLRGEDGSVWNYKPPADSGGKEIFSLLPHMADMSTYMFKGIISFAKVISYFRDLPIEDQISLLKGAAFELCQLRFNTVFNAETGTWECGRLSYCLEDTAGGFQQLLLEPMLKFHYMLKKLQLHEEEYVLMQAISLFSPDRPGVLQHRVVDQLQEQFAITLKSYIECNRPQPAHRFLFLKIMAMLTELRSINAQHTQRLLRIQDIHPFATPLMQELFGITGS
# Chain of Myc proto-oncogene protein (Homo sapiens) (P01106 whole entry, looked up): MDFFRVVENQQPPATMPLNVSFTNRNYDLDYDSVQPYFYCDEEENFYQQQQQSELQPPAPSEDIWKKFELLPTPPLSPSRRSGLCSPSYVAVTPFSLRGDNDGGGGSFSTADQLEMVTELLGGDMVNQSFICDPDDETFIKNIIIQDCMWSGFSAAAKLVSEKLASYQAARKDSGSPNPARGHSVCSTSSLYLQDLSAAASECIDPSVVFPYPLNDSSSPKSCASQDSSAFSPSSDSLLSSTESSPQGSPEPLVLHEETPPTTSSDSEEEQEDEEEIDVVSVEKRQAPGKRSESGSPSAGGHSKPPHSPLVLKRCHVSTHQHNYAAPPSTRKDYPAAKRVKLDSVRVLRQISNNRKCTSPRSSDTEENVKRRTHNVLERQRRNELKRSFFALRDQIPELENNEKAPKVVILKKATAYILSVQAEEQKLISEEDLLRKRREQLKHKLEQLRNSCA
# Chain of human RAR-related Orphan Receptor beta (RORb), RORB (gene 6096) (Q92753 whole entry, looked up, the tested form may be a part): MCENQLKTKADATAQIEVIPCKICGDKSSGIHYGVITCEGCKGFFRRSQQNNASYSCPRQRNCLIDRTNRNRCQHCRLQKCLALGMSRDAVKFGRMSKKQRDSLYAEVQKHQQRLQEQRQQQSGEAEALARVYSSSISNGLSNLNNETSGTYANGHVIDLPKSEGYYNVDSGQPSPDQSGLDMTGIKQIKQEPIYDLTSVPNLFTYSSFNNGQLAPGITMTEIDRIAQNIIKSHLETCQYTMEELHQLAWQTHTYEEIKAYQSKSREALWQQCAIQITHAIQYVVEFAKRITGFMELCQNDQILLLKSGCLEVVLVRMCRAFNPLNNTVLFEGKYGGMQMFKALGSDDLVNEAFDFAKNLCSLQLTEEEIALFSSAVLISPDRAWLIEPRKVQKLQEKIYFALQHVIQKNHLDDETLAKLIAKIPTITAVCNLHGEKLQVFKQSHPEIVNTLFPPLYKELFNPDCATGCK
# Chain of human Peroxisome Proliferator-activated Receptor alpha (PPARa), PPARA (gene 5465) (Q07869 whole entry, looked up, the tested form may be a part): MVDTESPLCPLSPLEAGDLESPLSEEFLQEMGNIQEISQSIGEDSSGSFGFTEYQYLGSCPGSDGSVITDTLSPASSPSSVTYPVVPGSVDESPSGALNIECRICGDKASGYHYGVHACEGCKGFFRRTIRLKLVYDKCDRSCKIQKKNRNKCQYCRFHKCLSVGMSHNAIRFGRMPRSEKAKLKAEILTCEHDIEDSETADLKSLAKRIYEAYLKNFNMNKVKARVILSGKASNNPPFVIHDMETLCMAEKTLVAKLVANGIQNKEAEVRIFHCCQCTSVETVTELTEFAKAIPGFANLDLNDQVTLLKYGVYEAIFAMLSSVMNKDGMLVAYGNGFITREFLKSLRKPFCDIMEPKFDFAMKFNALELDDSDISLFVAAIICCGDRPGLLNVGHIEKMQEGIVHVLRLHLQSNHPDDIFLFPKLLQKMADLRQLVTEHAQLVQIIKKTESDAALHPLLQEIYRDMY
smiles,measurement,setting,value
CC1(C)COP(Oc2ccccc2)OC1,outcome,[1],inactive
same,outcome,[2],inactive
same,outcome,[3],inactive
same,outcome,[4],inactive
same,outcome,[5],inactive
same,outcome,[6],inactive
same,outcome,[7],inactive
CN(C)C(=S)S,outcome,[1],inactive
same,AC50,[2],26.8 µM (active)
same,outcome,[3],inactive
same,outcome,[8],inactive
same,outcome,[9],inactive
same,outcome,[10],inactive
same,outcome,[11],inactive
same,outcome,[12],inactive
same,outcome,[13],inactive
CCCCC(CC)COC(=O)Cl (stereo unspecified),outcome,[1],inactive
same,outcome,[2],inactive
same,outcome,[3],inactive
same,outcome,[14],inactive
same,outcome,[15],inactive
same,outcome,[6],inactive
CC(C)(C)c1ccccc1O,outcome,[1],inactive
same,outcome,[2],inactive
same,outcome,[8],inactive
same,outcome,[9],inactive
same,outcome,[16],inactive
same,outcome,[10],inactive
same,outcome,[4],inactive
same,outcome,[5],inactive
same,outcome,[11],inactive
same,outcome,[12],inactive
same,outcome,[15],inactive
same,AC50,[13],15.4 µM (active)
O=c1[nH]c(=O)n(Cl)c(=O)n1Cl,outcome,[1],inactive
same,outcome,[2],inactive
same,outcome,[3],inactive
same,outcome,[4],inactive
same,outcome,[15],inactive
same,outcome,[13],inactive
same,outcome,[17],inactive
same,outcome,[7],inactive
CCOCn1c(-c2ccc(Cl)cc2)c(C#N)c(Br)c1C(F)(F)F,AC50,[1],150 µM (active)
same,outcome,[2],inactive
same,AC50,[3],1.92 µM (active)
same,outcome,[4],inactive
same,outcome,[5],inactive
same,AC50,[15],4.71 µM (active)
same,AC50,[13],0.561 µM (active)
same,outcome,[6],inactive
CN(N=O)c1ccc([N+](=O)[O-])cc1,outcome,[1],inactive
same,AC50,[2],32.3 µM (active)
same,outcome,[3],inactive
same,outcome,[4],inactive
same,AC50,[15],31.9 µM (active)
same,AC50,[13],19.8 µM (active)
Cc1cc(Cl)ccc1N,outcome,[1],inactive
same,AC50,[2],27.4 µM (active) and 36.6 µM (active)
same,outcome,[3],inactive
same,outcome,[8],inactive
same,outcome,[9],inactive
same,outcome,[10],inactive
same,outcome,[4],inactive
same,outcome,[11],inactive
same,AC50,[12],5.46 µM (active)
same,outcome,[15],inactive
same,outcome,[13],inactive
NNCCO,outcome,[1],inactive
same,outcome,[2],inactive
same,outcome,[3],inactive
same,outcome,[7],inactive
Oc1c(Cl)cc(Cl)cc1Cl,outcome,[1],inactive
same,outcome,[3],inactive
same,outcome,[18],inactive
same,outcome,[8],inactive
same,outcome,[9],inactive
same,outcome,[10],inactive
same,AC50,[4],15.9 µM (active)
same,outcome,[5],inactive
same,outcome,[11],inactive
same,outcome,[12],inactive
same,AC50,[15],42.5 µM (active)
same,outcome,[7],inactive
C1CN2CCN1CC2,outcome,[1],inactive
same,outcome,[2],inactive
same,outcome,[3],inactive
same,outcome,[19],inactive
same,outcome,[15],inactive
same,outcome,[13],inactive
same,outcome,[17],inactive
C=C(C)C(=O)OCCCCOC(=O)C(=C)C,outcome,[1],inactive
same,AC50,[2],48.3 µM (active)
same,outcome,[3],inactive
same,AC50,[15],79.9 µM (active)
same,outcome,[6],inactive
same,outcome,[17],inactive
CC(=Cc1ccccc1)[N+](=O)[O-],AC50,[1],18.6 µM (active)
same,AC50,[2],2.61 µM (active)
same,AC50,[18],18 µM (active)
same,AC50,[4],11.1 µM (active)
same,AC50,[15],3.91 µM (active)
COP(=S)(OC)Oc1cc(Cl)c(I)cc1Cl,outcome,[1],inactive
same,AC50,[2],8.28 µM (active)
same,AC50,[18],52.6 µM (active)
same,AC50,[4],38 µM (active)
same,outcome,[5],inactive
same,AC50,[15],28.3 µM (active)
same,AC50,[13],21.8 µM (active)
Nc1ncn[nH]1,outcome,[1],inactive
same,outcome,[2],inactive
same,outcome,[3],inactive
same,outcome,[5],inactive
Cc1cccc(C)c1NC(=O)CN1CCCC1=O,outcome,[1],inactive
same,outcome,[2],inactive
same,outcome,[18],inactive
same,outcome,[4],inactive
same,outcome,[19],inactive
same,outcome,[15],inactive
same,outcome,[13],inactive
O=NN1CCOCC1,outcome,[1],inactive
same,outcome,[2],inactive
same,outcome,[18],inactive
same,outcome,[4],inactive
same,outcome,[5],inactive
same,outcome,[15],inactive
CC(C)CP(=S)(S)CC(C)C,outcome,[1],inactive
same,outcome,[2],inactive
same,outcome,[18],inactive
same,outcome,[19],inactive
same,outcome,[15],inactive
same,AC50,[13],59.1 µM (active)
same,outcome,[6],inactive
same,outcome,[17],inactive
c1ccc2sc(SNC3CCCCC3)nc2c1,AC50,[1],148 µM (active)
same,AC50,[2],80.6 µM (active)
same,AC50,[8],1.16 µM (active)
same,outcome,[9],inactive
same,outcome,[10],inactive
same,outcome,[4],inactive
same,outcome,[5],inactive
same,outcome,[11],inactive
same,outcome,[12],inactive
same,AC50,[15],6.77 µM (active)
same,AC50,[13],20.2 µM (active)
same,outcome,[17],inactive
same,outcome,[7],inactive
